An excerpt weighted towards active compounds, which were near 17% of everything screened.
DT40 TDP1 CPT: growth inhibition of DT40 Tdp1-/-;hTDP1 cells with camptothecin (screen for TDP1 inhibitors) | hit rate 12% among 420,000 | chicken DT40 Tdp1-/-;hTDP1 cells + 20 nM CPT, ATP luminescence, 48 h | Potency, µM (highest dose often 46.2 µM), for inactives: at the highest dose activity change, negative = growth inhibition, hits mostly inhibitors | AID 686979; also: % is scaled to controls: 0 for no effect and ±100 for the full control effect; nearly all actives have a fitted effect of over 55% in size
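Cell growth measured by CellTiter-Glo luminescence after a minimum 48 h, 37 C compound exposure with 20 nM CPT in Tdp1-knockout DT40 cells stably expressing hTDP1, seeded 400/well; qHTS titration format.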
HT1080 IDH1KD tx: HT-1080 IDH1 knockdown cell toxicity (counter line); HT-1080 IDH1 knockdown viability, ATP luminescence, 48 h; Potency, µM (doses to about 46.1 µM), for inactives: top-dose activity, negative = toxicity, most hits filed as cytotoxic; hit rate 2% among 360,000;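 also: 0% = DMSO wells and -100% = cell-free medium wells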
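CellTiter-Glo luminescence after 48 h compound exposure at 37 degrees C of IDH1-knockdown HT-1080 cells in 5% FBS RPMI. %Activity scaled between DMSO wells and cell-free media wells, with curves fitted and assigned curve classes.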
TDP1 cell noCPT: qHTS for Inhibitors of human tyrosyl-DNA phosphodiesterase 1 (TDP1): qHTS in cells in absence of CPT | DT40 Tdp1-/- hTDP1 cells, no CPT, ATP luminescence, 48 h | Potency, µM (doses to about 46.2 µM), for inactives: at the highest dose activity change, negative = growth inhibition, hits mostly inhibitors | hit rate 15% among 420,000 | AID 686978, 2013; also: % is scaled to controls: 0 for no effect and ±100 for the full control effect; nearly all actives have a fitted effect of over 55% in size
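Chicken DT40 Tdp1-/- cells complemented with human TDP1, screened without camptothecin (DMSO vehicle only), 400 cells/well. Compounds pin-transferred, cells incubated at 37 °C for at least 48 hr. Growth read as ATP-dependent luminescence (CellTiter-Glo, 30 min at RT).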
HT1080NT lethal: kills 2HG-producing HT-1080-NT fibrosarcoma cells; Potency, µM (highest dose often 46.1 µM), without a hit: at the top dose activity, negative = less viability, most hits filed as cytotoxic; hit rate 1.6% among 360,000; HT-1080-NT fibrosarcoma viability, CellTiter-Glo ATP luminescence, 48 h; AID 686970;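 also: NT is the 2HG producing partner of a matched IDH1 knockdown line; 0% = DMSO-treated cells and -100% = media-only wells without cells; nearly all actives have a fitted effect of over 55% in size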
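A 48-hour cytotoxicity screen used HT-1080-NT cells plated 2 hours before compound delivery. ATP-based CellTiter-Glo luminescence measured viability, normalized to DMSO and no-cell controls.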
TGFb inhibitor: inhibitors of TGF-b signaling | HepG2 CAGA-GFP TGF-b/SMAD3 reporter, GFP fluorescence, 18 h; TGF-beta stimulated, 500 pg/mL final | Potency, µM (doses to about 46.1 µM), for the others: top-dose activity, negative = inhibition, most hits filed as inhibitors | hit rate 1.2% among 410,000; also: % is scaled to controls: 0 for no effect and ±100 for the full control effect; nearly all actives have a fitted effect of over 65% in size
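First, reporter cells (HEPG2 CAGA-GFP) rested 2 h at 37 degrees C. Next, compounds were pinned in and TGF-beta added to 500 pg/mL final. After 18 h, GFP was imaged per cell and summed per well.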
HepG2 tox: counter-screen for TGF-b inhibitors: cytotoxicity in HepG2 cells; hit rate 0.76% among 410,000; HepG2 CAGA-GFP viability, ATP luminescence, 18 h; Potency, µM (doses to about 46.1 µM), without a hit: at the top dose activity change, negative = cytotoxicity, hits mostly cytotoxic; AID 588856
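HepG2 CAGA-GFP cells (1000/well, DMEM with 1% FBS) received compound, then TGF-beta at 500 pg/mL final, and were incubated 18 hours at 37 degrees C. Viability was read by CellTiter-Glo luminescence. Media-only wells were set as complete cell-killing and DMSO as no toxicity.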
* hit, by the source's call; ? = inconclusive; · = no result given; [ ] = remark or other dose. Calls follow the shape of the dose curve; as a rule, active = well fitted curve in the direction sought with a large enough effect; inconclusive = small, poorly fitted or top-dose-only effect, or another doubt; inactive = no such curve, though single readings can be large; an effect the other way counts as inactive or inconclusive. Potency is read from the fitted curve at half-maximal effect.

SMILES | DT40 TDP1 CPT | HT1080 IDH1KD tx | TDP1 cell noCPT | HT1080NT lethal | TGFb inhibitor | HepG2 tox
Cn1c(C(=O)NCCCN2CCN(c3ccc(F)cc3)CC2)cc2c(=O)n(C)c3ccccc3c21 | ? | 6% | ? | 0% | 9% | -9%
CCc1cccc(NC(=O)CN(c2ccc(C)cc2)S(=O)(=O)c2cccs2)c1 | ? | · | 16µM* | · | -11% | -31%
Cc1ccc(S(=O)(=O)N2CCCCC2)cc1NC(=O)COC(=O)CN1C(=O)NC2(CC(C)CC(C)(C)C2)C1=O (centres undefined) | ? | 9% | ? | 3% | 6% | 11%
COc1ccc(CC(=O)Nc2ccc(/C(C)=N\NC(=O)c3ccc(Br)o3)cc2)cc1 | 1% | -2% | -13% | 5% | -13% | -19%
COC(=O)CSc1nc2sc3c(c2c(=O)n1Cc1ccccc1)CCC(C(C)(C)C)C3 (centres undefined) | -4% | · | -13% | · | -2% | 1%
O=C(Nc1ccc2nc(-c3cccnc3)[nH]c2c1)c1ccco1 | ? | 9% | -28% | 10% | -24% | -7%
CC(C)(C(=O)O)c1ccc([C@H](O)CCCN2CCC(C(O)(c3ccccc3)c3ccccc3)CC2)cc1 | 0% | 8% | -10% | ? | 15% | -2%
CC(C)(C)SC(=O)C[C@@H]1NS(=O)(=O)OC2CCCCC21 (some centres undefined) | ? | -9% | -26% | -2% | -4% | -17%
Cn1cc(-c2ccc3c(c2)OCO3)c2ccccc21 | 2% | 11% | 5% | 6% | -25% | -29%
CNc1nc(NCc2cccc(OC)c2)c2sccc2n1 | 7.3µM* | ? | 10µM* | -20% | -13% | -24%
Cc1ccccc1OCc1occc1C(=O)Nc1cccc(-n2cnnn2)c1 | 23µM* | ? | 18µM* | -29% | 14µM* | -32%
Cc1nnc(SCC(=O)N(CC(C)C)C2CCS(=O)(=O)C2)s1 (centres undefined) | -3% | -10% | 10% | -7% | ? | -11%
CCC(C)Cn1c(C)nc2ccccc21 (centres undefined) | ? | -1% | 10µM* | 2% | -12% | -7%
COc1ccc(S(=O)(=O)N2CCN(C(=O)Cc3ccsc3)CC2)cc1 | -17% | 15% | ? | 3% | -4% | 8%
CC1(C(=O)Nc2cccc(OC(F)(F)F)c2)Cc2c(-c3ccc(C(N)=O)cc3)ccnc2O1 (centres undefined) | ? | ? | 16µM* | -5% | ? | -18%
O=C1CCC(C(=O)N2CCN(c3cnccn3)CC2)CN1CCc1cccc(F)c1 (centres undefined) | -9% | 5% | 21% | -3% | 7% | 3%
C=CCNc1nc2cc(-c3ccccc3C)sc2c(=O)n1C | 15µM* | 9.2µM* | 10µM* | 15µM* | 4% | -34%
CC(=O)N1CCN(C(=O)c2cccc(S(=O)(=O)N3CCN(c4ccc(F)cc4)CC3)c2)CC1 | -27% | -4% | -14% | 0% | 8% | 14%
CCN(Cc1cccc(OC)c1)CC1CCCN(CCc2cccc(OC)c2)C1 (centres undefined) | 15µM* | -1% | ? | 2% | ? | -46%
CC(C)CNC(=O)COC(=O)c1c2c(nc3ccccc13)/C(=C/c1cccs1)CC2 | ? | ? | 26µM* | -8% | -6% | -30%
CCOc1ccc(S(=O)(=O)Nc2ccc(-c3ccc(OC)nn3)cc2)cc1 | ? | · | ? | · | ? | -60%
O=C(CN1CCN(CN2C(=O)NC3(CCCCCC3)C2=O)CC1)Nc1ccc(F)cc1 | -11% | -4% | 0% | -5% | -3% | -7%
Nc1ccn(C2OC(CCl)C(O)C2O)c(=O)n1 (centres undefined) | 2.6µM* | ? | 3.7µM* | -26% | -2% | -18%
COc1ccc(N2C(=O)Cc3ccccc3C2=O)cc1 | ? | 17% | 13µM* | 23% | 2% | -1%
CCN(CC)c1ccc2c(O)cc(=O)oc2c1 | 5% | 22% | 1% | 1% | 2% | 14%
SMILES | DT40 TDP1 CPT | HT1080 IDH1KD tx | TDP1 cell noCPT | HT1080NT lethal | TGFb inhibitor | HepG2 tox
CCOC(=O)c1sc2nc(C)nc(SCC(=O)NC3CCS(=O)(=O)C3)c2c1C (centres undefined) | 5% | -9% | -22% | 0% | 14% | -32%
Cc1ccc(S(=O)(=O)N(C)c2ccc(C(=O)NCC(c3cccs3)N3CCOCC3)cc2)cc1 (centres undefined) | 21µM* | -11% | ? | -4% | 2% | -6%
O=S(=O)(c1ccc(Cl)cc1)N1CCN(c2nc(Nc3cc(Cl)ccc3O)nc3ccccc23)CC1 | ? | 19%[32.3 µM] | ? | 11%[32.3 µM] | · | ·
CC(C)Oc1ccc(NC(=O)Oc2ccccc2)cc1 | ? | -6% | -28% | -3% | -3% | -3%
O=C(Cc1ccccc1)N1CCN(c2ccc([N+](=O)[O-])cc2)CC1 | ? | -11% | ? | -7% | -5% | -25%
CCCS(=O)(=O)c1nc(S(=O)(=O)c2ccc(C)cc2)c(NC)s1 | -3% | · | -14% | · | -12% | 0%
COc1cc(N)c(Cl)cc1C(=O)N[C@H]1CCN(CCCOc2ccc(F)cc2)C[C@@H]1OC | -82% | · | 27µM* | · | · | ·
O=C(C[N+]1(CCO)CCOCC1)c1ccc(F)c2ccccc12 | -117% | · | ? | · | 14% | 4%
COc1cc2[nH]c(Cl)c([N+](=O)[O-])c2cc1OC | 21µM* | 13% | 21µM* | -18% | -5% | -1%
CCOC(=O)CC(S(=O)(=O)c1ccccc1)S(=O)(=O)c1ccccc1 | 0.58µM* | 21µM* | 0.65µM* | ? | ? | -99%

From PubChem
